# The supplement of paper PMC8728848
# The full list was thinned out, with the strongest signals kept by preference.
# Columns and labels:
# Experiment in all cases: glycan array binding signal (z-score within array); higher = stronger binding
# Settings in all cases: glycan notation: IUPAC condensed, linker removed
# [1] = molecular target: Fuc(a1-2)Gal(b1-3)GalNAc(b1-3)Gal
# Summary of the method: (§1)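 The binding signal is a Z-score computed within each array and averaged over linkers. Arrays of the same protein sequence at different concentrations or buffers were also averaged together. Data originate from 3228 arrays in the Consortium for Functional Glycomics database, kept only where the protein sequence was available.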
# [2] = molecular target: Fuc(a1-2)Gal(b1-3)GlcNAc(b1-2)Man(a1-3)[Fuc(a1-2)Gal(b1-3)GlcNAc(b1-2)Man(a1-6)]Man(b1-4)GlcNAc(b1-4)GlcNAc
# Summary of the method: as §1
# [3] = molecular target: Fuc(a1-2)Gal(b1-4)GlcNAc(b1-3)[Fuc(a1-2)Gal(b1-4)GlcNAc(b1-6)]GalNAc
# Summary of the method: as §1
# [4] = molecular target: Fuc(a1-2)Gal3S(b1-4)GlcNAc
# Summary of the method: as §1
# [5] = molecular target: Fuc(a1-2)[Gal(a1-3)]Gal(b1-4)Glc
# Summary of the method: as §1
# [6] = molecular target: Fuc(a1-2)[Gal(a1-3)]Gal(b1-4)GlcNAc(b1-2)Man(a1-3)[Fuc(a1-2)[Gal(a1-3)]Gal(b1-4)GlcNAc(b1-2)Man(a1-6)]Man(b1-4)GlcNAc(b1-4)GlcNAc
# Summary of the method: as §1
# [7] = molecular target: Fuc(a1-3)[Gal(b1-4)]GlcNAc(b1-4)Gal(b1-4)[Fuc(a1-3)]GlcNAc(b1-4)Gal(b1-4)[Fuc(a1-3)]GlcNAc
# Summary of the method: as §1
# [8] = molecular target: Fuc(a1-3)[Gal3S(b1-4)]GlcNAc6S
# Summary of the method: as §1
# [9] = molecular target: Fuc(a1-3)[GalNAc(b1-4)]GlcNAc
# Summary of the method: as §1
# [10] = molecular target: Gal(a1-3)Fuc(a1-2)Gal(b1-4)GlcNAc(b1-3)[Gal(a1-3)Fuc(a1-2)Gal(b1-4)GlcNAc(b1-6)]GalNAc
# Summary of the method: as §1
# [11] = molecular target: Gal(a1-3)[Gal(a1-4)]Gal(b1-4)GlcNAc
# Summary of the method: as §1
# [12] = molecular target: Gal(b1-3)GalNAc(a1-3)[Fuc(a1-2)]Gal(b1-4)Glc
# Summary of the method: as §1
# [13] = molecular target: Gal(b1-3)[Fuc(a1-4)]GlcNAc(b1-3)Gal(b1-3)[Fuc(a1-4)]GlcNAc
# Summary of the method: as §1
# [14] = molecular target: Gal(b1-4)GalNAc(b1-3)[Fuc(a1-2)]Gal(b1-4)GlcNAc
# Summary of the method: as §1
# [15] = molecular target: Gal(b1-4)GlcNAc(b1-2)Man(a1-3)[Gal(b1-4)GlcNAc(b1-2)Man(a1-6)]Man(b1-4)GlcNAc(b1-4)GlcNAc
# Summary of the method: as §1
# [16] = molecular target: Gal(b1-4)GlcNAc(b1-2)Man(a1-3)[Gal(b1-4)GlcNAc(b1-2)Man(a1-6)][GlcNAc(b1-4)]Man(b1-4)GlcNAc(b1-4)[Fuc(a1-6)]GlcNAc
# Summary of the method: as §1
# [17] = molecular target: Gal(b1-4)GlcNAc(b1-2)[Gal(b1-4)GlcNAc(b1-6)]Man(a1-6)[GlcNAc(b1-4)][Gal(b1-4)GlcNAc(b1-2)[Gal(b1-4)GlcNAc(b1-4)]Man(a1-3)]Man(b1-4)GlcNAc(b1-4)[Fuc(a1-6)]GlcNAc
# Summary of the method: as §1
# [18] = molecular target: Gal(b1-4)GlcNAc(b1-3)Gal(b1-3)GlcNAc
# Summary of the method: as §1
# [19] = molecular target: Gal(b1-4)GlcNAc(b1-3)Gal(b1-4)Glc
# Summary of the method: as §1
# Gal3S(b1-4)Glc = molecular target: Gal3S(b1-4)Glc
# Summary of the method: as §1
# [20] = molecular target: Gal3S(b1-4)[Fuc(a1-3)]Glc6S
# Summary of the method: as §1
# Gal4S6S(b1-4)GlcNAc = molecular target: Gal4S6S(b1-4)GlcNAc
# Summary of the method: as §1
# Gal6S(b1-4)Glc6S = molecular target: Gal6S(b1-4)Glc6S
# Summary of the method: as §1
# GalNAc(b1-3)GlcNAc = molecular target: GalNAc(b1-3)GlcNAc
# Summary of the method: as §1
# GalNAc(b1-4)GlcNAc = molecular target: GalNAc(b1-4)GlcNAc
# Summary of the method: as §1
# [21] = molecular target: GalNAc(b1-4)GlcNAc(b1-3)GalNAc(b1-4)GlcNAc
# Summary of the method: as §1
# GalNAc6S(b1-4)GlcNAc = molecular target: GalNAc6S(b1-4)GlcNAc
# Summary of the method: as §1
# [22] = molecular target: Glc(a1-4)Glc(a1-4)Glc(a1-4)Glc
# Summary of the method: as §1
# [23] = molecular target: GlcNAc(a1-4)Gal(b1-4)GlcNAc
# Summary of the method: as §1
# [24] = molecular target: GlcNAc(a1-4)Gal(b1-4)GlcNAc(b1-3)Gal(b1-4)GlcNAc
# Summary of the method: as §1
# [25] = molecular target: GlcNAc(b1-2)Man(a1-3)[GlcNAc(b1-2)Man(a1-6)]Man(b1-4)GlcNAc(b1-4)GlcNAc
# Summary of the method: as §1
# [26] = molecular target: GlcNAc(b1-3)Gal(b1-4)GlcNAc(b1-3)Gal(b1-4)GlcNAc(b1-3)Gal(b1-4)GlcNAc(b1-3)Gal(b1-4)GlcNAc(b1-2)Man(a1-3)[GlcNAc(b1-3)Gal(b1-4)GlcNAc(b1-3)Gal(b1-4)GlcNAc(b1-3)Gal(b1-4)GlcNAc(b1-3)Gal(b1-4)GlcNAc(b1-2)Man(a1-6)]Man(b1-4)GlcNAc(b1-4)[Fuc(a1-6)]GlcNAc
# Summary of the method: as §1
# [27] = molecular target: GlcNAc(b1-3)Gal(b1-4)GlcNAc(b1-3)[GlcNAc(b1-3)Gal(b1-4)GlcNAc(b1-3)]GalNAc
# Summary of the method: as §1
# [28] = molecular target: GlcNAc(b1-3)[GlcNAc(b1-6)]GalNAc
# Summary of the method: as §1
# [29] = molecular target: Neu5Ac(a2-3)Gal(b1-3)[Fuc(a1-4)]GlcNAc(b1-3)Gal(b1-3)[Fuc(a1-4)]GlcNAc
# Summary of the method: as §1
# [30] = molecular target: Neu5Ac(a2-3)Gal(b1-3)[Neu5Ac(a2-6)]GlcNAc(b1-3)[Fuc(a1-3)[Gal(b1-4)]GlcNAc(b1-6)]Gal(b1-4)Glc
# Summary of the method: as §1
# Neu5Ac(a2-3)Gal(b1-4)Glc = molecular target: Neu5Ac(a2-3)Gal(b1-4)Glc
# Summary of the method: as §1
# [31] = molecular target: Neu5Ac(a2-3)Gal(b1-4)[Fuc(a1-3)]GlcNAc(b1-2)Man
# Summary of the method: as §1
# [32] = molecular target: Neu5Ac(a2-3)Gal(b1-4)[Fuc(a1-3)]GlcNAc(b1-6)[Neu5Ac(a2-3)Gal(b1-3)]GalNAc
# Summary of the method: as §1
# [33] = molecular target: Neu5Ac(a2-6)Gal(b1-4)GlcNAc(b1-2)Man(a1-3)[Gal(b1-4)GlcNAc(b1-2)Man(a1-6)]Man(b1-4)GlcNAc(b1-4)GlcNAc
# Summary of the method: as §1
# [34] = molecular target: Neu5Ac(a2-6)GalNAc(b1-4)GlcNAc6S
# Summary of the method: as §1
# [35] = molecular target: Neu5Ac9Ac(a2-6)Gal(b1-4)GlcNAc
# Summary of the method: as §1
# [36] = molecular target: Neu5Gc(a2-6)Gal(b1-4)GlcNAc
# Summary of the method: as §1
binder,measurement,setting,value
Blon2355mut (Bifidobacterium longum) (protein) MVQEPTLEWHVIPEPTNVEPLVGTCSLPLSGTVVEQRGADDAEAVFARQLVDDIKRVCGGRWQVASGEVQREVTLRTSPSLDDWSYVLEVSPDGVVITGSGFEGVRDGVQTLRQIIRQIGLTIPCMVIRDRPAFSTRGYYLDVTRGRVPSMAWLKSWVDRLCFYKYNQFQLYIEHTFQFNGLSEVWRGADPLTSSDILELDSYCAARGIELVPSVSTFGHHYTALRTRQLRDLGEFPEDADRPFSLIERMTHHTLNITDERSYEFSTSLIDELMPLFRSRKFNICANETFDLGKGRSKQESAKRGVGAMYADFVERLCRHVDDRGHDVMVWADVALEHPEIIDTLPKNITWLNWQYEPNVDDGTTAALADAGATQMVCPAVWCWNALIPRIDDAWNNITRMARHGRAHDVSGMLVTDWGDFGHVNDPRMSVPGMIFGAQQSWNPDAELSEVDMLSRISTIEYGDHTGSVVGALRGASAKGGFSWSDLVTYLELDDGRGGCNTEIVRVMGCLEAYRNDLPQSGQARLADARVSMLRTLRDSILAGRELNGKLDDAAKDITQLLRVAGDPSSAAVWSLAIDGQRLLNRVGLALLAAHGVVRQDEAGIDAAKLADELECWTEQYSRLWHEVSRQSELARIQHVVWRAADVLRSI,glycan array binding signal (z-score),[1],4.04
same,glycan array binding signal (z-score),[2],2.69
same,glycan array binding signal (z-score),[3],-0.88
same,glycan array binding signal (z-score),[4],-0.915
same,glycan array binding signal (z-score),[5],-0.428
same,glycan array binding signal (z-score),[6],-0.395
same,glycan array binding signal (z-score),[7],-0.166
same,glycan array binding signal (z-score),[8],0.088
same,glycan array binding signal (z-score),[9],3.72
same,glycan array binding signal (z-score),[10],-1.04
same,glycan array binding signal (z-score),[11],3.31
same,glycan array binding signal (z-score),[12],-1.53
same,glycan array binding signal (z-score),[13],-1.02
same,glycan array binding signal (z-score),[14],0.202
same,glycan array binding signal (z-score),[15],-0.374
same,glycan array binding signal (z-score),[16],-0.951
same,glycan array binding signal (z-score),[17],-0.768
same,glycan array binding signal (z-score),[18],-1.26
same,glycan array binding signal (z-score),[19],1.06
same,glycan array binding signal (z-score),Gal3S(b1-4)Glc,2.74
same,glycan array binding signal (z-score),[20],3.52
same,glycan array binding signal (z-score),Gal4S6S(b1-4)GlcNAc,0.175
same,glycan array binding signal (z-score),Gal6S(b1-4)Glc6S,1.48
same,glycan array binding signal (z-score),GalNAc(b1-3)GlcNAc,0.179
same,glycan array binding signal (z-score),GalNAc(b1-4)GlcNAc,3.04
same,glycan array binding signal (z-score),[21],0.796
same,glycan array binding signal (z-score),GalNAc6S(b1-4)GlcNAc,-0.569
same,glycan array binding signal (z-score),[22],2.06
same,glycan array binding signal (z-score),[23],-0.637
same,glycan array binding signal (z-score),[24],-0.378
same,glycan array binding signal (z-score),[25],-0.111
same,glycan array binding signal (z-score),[26],1.1
same,glycan array binding signal (z-score),[27],3.84
same,glycan array binding signal (z-score),[28],-0.847
same,glycan array binding signal (z-score),[29],-0.494
same,glycan array binding signal (z-score),[30],4.03
same,glycan array binding signal (z-score),Neu5Ac(a2-3)Gal(b1-4)Glc,3.29
same,glycan array binding signal (z-score),[31],1.4
same,glycan array binding signal (z-score),[32],1.6
same,glycan array binding signal (z-score),[33],-0.73
same,glycan array binding signal (z-score),[34],-0.126
same,glycan array binding signal (z-score),[35],3.4
PpFlo1 (Pichia pastoris) (protein) MGSSHHHHHHSSGLVPRGSHMQESGDGDISDSAYACDIDATRYDGFNATIYEFQPGDGRLTRDPVFMSTGYLNRTQLHSITGVTDPGFSIYTPGVPTTTLYGIPNVNWENLLLELKGYFRAEVSGDYGLSLRNIDDSAILFFGKETAFQCCNENSISNEASTDYSLFTIFRQEGDETTNLDSFTYTQYLEAGKYYPVRTFFVNIERHAVFNFTMTLPDGTELTDFHNYIYQFGALDEEQCQA,glycan array binding signal (z-score),[35],-0.44
same,glycan array binding signal (z-score),[36],0
